Measured values from ChEMBL document CHEMBL1961873, “Compounds: GSK PKIS; Assays: Nanosyn kinase panel” (2012).

Tests used:
[1] = target: T1, Inhibitor of nuclear factor kappa-B kinase subunit epsilon (Homo sapiens) (UniProt Q14164); details: at 1 µM;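 also: reported values are averaged percent inhibition figures against human IKKε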
T1 sequence (whole entry): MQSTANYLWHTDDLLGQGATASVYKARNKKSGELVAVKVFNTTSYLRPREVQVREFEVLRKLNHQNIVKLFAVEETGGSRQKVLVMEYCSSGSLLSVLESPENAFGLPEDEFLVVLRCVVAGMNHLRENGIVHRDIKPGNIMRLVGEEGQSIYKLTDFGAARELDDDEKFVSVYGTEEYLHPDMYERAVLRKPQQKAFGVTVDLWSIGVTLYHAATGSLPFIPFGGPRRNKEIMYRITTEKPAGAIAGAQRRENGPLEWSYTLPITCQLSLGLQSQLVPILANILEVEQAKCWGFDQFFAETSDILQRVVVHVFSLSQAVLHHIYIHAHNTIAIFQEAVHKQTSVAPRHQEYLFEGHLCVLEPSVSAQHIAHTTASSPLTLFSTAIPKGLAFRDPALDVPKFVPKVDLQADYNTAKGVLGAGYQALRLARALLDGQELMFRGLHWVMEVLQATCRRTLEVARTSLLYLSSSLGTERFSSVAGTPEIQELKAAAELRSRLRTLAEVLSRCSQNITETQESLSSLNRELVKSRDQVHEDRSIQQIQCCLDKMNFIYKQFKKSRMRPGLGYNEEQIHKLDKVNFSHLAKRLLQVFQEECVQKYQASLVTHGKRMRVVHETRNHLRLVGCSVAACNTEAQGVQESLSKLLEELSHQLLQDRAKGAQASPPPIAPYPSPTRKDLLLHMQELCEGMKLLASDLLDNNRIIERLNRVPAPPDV

[2] = target: T2, Serine/threonine-protein kinase Nek1 (Homo sapiens) (UniProt Q96PY6); details: at 0.1 µM
T2 sequence (whole entry): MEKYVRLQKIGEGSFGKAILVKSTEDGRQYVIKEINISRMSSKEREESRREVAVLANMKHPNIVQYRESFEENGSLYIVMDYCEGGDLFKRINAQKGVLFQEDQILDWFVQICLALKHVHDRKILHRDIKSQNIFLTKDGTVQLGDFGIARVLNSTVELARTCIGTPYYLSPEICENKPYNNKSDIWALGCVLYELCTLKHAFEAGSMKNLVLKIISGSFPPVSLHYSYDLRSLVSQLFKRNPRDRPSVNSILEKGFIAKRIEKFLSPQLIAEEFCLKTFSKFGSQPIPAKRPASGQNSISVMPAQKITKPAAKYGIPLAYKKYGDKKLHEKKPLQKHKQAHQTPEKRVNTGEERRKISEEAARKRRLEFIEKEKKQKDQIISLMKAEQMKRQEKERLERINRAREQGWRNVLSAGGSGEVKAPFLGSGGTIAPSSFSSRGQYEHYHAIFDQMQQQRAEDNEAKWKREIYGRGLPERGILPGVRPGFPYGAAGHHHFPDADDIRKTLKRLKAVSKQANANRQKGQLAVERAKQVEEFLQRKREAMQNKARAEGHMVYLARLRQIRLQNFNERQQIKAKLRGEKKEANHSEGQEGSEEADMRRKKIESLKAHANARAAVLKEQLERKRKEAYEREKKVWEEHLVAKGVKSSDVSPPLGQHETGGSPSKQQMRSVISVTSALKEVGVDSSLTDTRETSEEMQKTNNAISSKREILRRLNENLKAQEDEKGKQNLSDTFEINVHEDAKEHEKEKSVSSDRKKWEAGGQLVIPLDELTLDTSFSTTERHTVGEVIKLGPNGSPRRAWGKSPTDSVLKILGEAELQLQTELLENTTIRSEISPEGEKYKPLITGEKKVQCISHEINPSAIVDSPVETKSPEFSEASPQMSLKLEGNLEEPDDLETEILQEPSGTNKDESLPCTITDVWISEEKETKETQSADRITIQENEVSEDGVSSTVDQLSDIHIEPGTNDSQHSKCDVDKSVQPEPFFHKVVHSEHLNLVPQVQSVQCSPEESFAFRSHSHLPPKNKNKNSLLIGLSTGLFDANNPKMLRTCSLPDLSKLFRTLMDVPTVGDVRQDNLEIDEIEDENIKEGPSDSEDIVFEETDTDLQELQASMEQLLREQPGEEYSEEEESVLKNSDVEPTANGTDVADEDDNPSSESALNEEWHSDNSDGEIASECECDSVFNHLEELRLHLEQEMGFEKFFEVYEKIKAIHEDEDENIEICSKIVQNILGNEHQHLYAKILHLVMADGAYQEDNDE

[3] = target: T2, Serine/threonine-protein kinase Nek1 (Homo sapiens); details: at 1 µM
[4] = target: T3, Serine/threonine-protein kinase Nek2 (Homo sapiens) (UniProt P51955); details: at 0.1 µM
T3 sequence (whole entry): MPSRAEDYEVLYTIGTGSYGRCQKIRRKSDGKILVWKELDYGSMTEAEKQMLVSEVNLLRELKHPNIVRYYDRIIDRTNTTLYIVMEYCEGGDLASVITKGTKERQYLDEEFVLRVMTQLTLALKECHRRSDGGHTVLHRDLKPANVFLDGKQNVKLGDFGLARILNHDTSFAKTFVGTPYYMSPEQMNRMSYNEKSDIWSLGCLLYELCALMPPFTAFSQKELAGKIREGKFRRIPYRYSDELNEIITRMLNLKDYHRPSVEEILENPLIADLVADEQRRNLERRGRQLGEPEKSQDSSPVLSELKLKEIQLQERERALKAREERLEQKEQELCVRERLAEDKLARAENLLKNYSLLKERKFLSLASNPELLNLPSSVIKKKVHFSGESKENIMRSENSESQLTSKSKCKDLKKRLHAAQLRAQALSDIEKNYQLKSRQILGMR

[5] = target: T3, Serine/threonine-protein kinase Nek2 (Homo sapiens); details: at 1 µM
[6] = target: Serine/threonine-protein kinase Nek6 (Homo sapiens) (UniProt Q9HC98); details: at 0.1 µM
Sequence of Serine/threonine-protein kinase Nek6 (Homo sapiens) (Q9HC98 whole entry): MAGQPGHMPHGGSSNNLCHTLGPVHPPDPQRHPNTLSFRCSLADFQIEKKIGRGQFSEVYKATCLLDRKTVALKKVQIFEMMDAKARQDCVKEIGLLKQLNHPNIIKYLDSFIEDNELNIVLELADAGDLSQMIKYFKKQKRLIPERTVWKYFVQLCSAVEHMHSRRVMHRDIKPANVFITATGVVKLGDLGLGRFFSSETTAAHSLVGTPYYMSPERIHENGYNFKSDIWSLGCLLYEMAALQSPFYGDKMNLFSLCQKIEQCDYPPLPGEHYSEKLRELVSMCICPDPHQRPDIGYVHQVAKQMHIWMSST

[7] = target: Serine/threonine-protein kinase Nek6 (Homo sapiens) (UniProt Q9HC98); details: at 1 µM
[8] = target: Serine/threonine-protein kinase Nek7 (Homo sapiens) (UniProt Q8TDX7); details: at 0.1 µM
Sequence of Serine/threonine-protein kinase Nek7 (Homo sapiens) (Q8TDX7 whole entry, looked up): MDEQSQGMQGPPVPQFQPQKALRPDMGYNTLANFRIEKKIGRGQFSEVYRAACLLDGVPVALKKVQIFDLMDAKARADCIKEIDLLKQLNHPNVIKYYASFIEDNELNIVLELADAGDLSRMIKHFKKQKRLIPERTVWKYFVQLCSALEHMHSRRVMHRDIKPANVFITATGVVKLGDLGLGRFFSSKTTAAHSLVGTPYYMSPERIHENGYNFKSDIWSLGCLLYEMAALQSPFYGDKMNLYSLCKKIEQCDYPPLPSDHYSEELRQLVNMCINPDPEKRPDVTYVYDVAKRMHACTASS

[9] = target: Serine/threonine-protein kinase Nek7 (Homo sapiens) (UniProt Q8TDX7); details: at 1 µM
[10] = target: T4, Serine/threonine-protein kinase Nek9 (Homo sapiens) (UniProt Q8TD19); details: at 0.1 µM
T4 sequence (whole entry): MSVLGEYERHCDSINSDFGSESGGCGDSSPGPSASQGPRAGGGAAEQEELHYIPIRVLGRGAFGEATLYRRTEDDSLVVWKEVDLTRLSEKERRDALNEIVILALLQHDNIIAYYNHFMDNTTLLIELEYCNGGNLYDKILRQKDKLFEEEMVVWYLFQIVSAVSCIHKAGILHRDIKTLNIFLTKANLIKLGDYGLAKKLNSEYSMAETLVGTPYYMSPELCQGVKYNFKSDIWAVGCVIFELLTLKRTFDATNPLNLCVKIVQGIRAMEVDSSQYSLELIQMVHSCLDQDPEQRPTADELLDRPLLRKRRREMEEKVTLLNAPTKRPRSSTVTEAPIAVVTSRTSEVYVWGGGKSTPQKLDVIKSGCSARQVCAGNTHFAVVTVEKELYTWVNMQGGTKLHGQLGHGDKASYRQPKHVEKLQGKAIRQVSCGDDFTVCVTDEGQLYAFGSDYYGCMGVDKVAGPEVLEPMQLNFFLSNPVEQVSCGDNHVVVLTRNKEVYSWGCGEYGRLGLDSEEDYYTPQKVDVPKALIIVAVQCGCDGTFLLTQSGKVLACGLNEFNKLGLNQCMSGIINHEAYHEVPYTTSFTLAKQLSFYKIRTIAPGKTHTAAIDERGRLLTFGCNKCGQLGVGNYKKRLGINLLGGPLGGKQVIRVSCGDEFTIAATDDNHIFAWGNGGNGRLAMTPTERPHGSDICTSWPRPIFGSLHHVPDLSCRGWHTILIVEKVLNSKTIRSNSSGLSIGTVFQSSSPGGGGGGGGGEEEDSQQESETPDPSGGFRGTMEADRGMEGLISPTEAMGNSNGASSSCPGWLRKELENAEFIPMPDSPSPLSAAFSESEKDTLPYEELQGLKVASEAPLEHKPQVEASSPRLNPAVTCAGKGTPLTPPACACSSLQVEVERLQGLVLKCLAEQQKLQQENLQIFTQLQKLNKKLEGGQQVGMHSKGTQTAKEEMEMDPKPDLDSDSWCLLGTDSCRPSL

[11] = target: T4, Serine/threonine-protein kinase Nek9 (Homo sapiens); details: at 1 µM
[12] = target: Serine/threonine-protein kinase PLK1 (Homo sapiens) (UniProt P53350); details: at 0.1 µM
Sequence of Serine/threonine-protein kinase PLK1 (Homo sapiens) (P53350 whole entry): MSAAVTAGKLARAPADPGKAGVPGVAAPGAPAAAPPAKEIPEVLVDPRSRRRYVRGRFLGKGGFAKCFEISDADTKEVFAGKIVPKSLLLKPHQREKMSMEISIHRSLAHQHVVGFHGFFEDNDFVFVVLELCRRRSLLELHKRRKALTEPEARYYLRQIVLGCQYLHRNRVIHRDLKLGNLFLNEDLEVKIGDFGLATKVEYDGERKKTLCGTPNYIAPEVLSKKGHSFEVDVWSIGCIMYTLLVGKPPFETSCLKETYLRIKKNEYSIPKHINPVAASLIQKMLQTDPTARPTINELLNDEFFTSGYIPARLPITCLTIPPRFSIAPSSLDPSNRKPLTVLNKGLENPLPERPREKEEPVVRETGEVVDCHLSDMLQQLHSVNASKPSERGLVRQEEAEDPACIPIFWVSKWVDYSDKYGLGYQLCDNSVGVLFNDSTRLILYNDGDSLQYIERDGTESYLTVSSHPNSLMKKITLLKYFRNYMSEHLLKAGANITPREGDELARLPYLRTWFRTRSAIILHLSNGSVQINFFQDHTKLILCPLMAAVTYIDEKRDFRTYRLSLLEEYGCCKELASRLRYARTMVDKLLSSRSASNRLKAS

[13] = target: Serine/threonine-protein kinase PLK1 (Homo sapiens) (UniProt P53350); details: at 1 µM
[14] = target: T5, Dual specificity protein kinase TTK (Homo sapiens) (UniProt P33981); details: at 0.1 µM
T5 sequence (whole entry): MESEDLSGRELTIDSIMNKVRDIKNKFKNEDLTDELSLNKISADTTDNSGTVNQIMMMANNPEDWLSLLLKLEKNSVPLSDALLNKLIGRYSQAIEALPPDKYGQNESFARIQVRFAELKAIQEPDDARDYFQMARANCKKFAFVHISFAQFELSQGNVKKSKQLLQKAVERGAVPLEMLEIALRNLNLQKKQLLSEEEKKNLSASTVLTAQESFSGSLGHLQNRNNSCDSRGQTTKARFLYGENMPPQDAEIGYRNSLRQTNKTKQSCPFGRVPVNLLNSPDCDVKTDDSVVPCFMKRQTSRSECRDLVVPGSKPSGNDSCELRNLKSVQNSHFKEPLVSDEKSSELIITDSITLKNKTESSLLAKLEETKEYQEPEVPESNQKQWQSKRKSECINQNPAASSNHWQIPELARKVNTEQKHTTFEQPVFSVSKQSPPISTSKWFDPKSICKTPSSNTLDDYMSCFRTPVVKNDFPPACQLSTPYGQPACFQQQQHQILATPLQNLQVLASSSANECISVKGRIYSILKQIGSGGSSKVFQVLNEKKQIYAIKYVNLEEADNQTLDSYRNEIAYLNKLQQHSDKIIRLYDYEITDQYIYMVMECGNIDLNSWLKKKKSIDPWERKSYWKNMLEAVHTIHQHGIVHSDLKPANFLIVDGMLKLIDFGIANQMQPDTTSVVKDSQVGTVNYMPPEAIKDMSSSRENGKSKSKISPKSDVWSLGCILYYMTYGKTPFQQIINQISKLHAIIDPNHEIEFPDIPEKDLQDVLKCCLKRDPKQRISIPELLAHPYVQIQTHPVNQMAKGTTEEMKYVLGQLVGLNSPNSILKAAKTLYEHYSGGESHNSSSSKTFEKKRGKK

[15] = test system: T6, Receptor-type tyrosine-protein kinase FLT3 (Homo sapiens), P36888 [D835Y]; details: at 1 µM
T6 sequence (whole entry): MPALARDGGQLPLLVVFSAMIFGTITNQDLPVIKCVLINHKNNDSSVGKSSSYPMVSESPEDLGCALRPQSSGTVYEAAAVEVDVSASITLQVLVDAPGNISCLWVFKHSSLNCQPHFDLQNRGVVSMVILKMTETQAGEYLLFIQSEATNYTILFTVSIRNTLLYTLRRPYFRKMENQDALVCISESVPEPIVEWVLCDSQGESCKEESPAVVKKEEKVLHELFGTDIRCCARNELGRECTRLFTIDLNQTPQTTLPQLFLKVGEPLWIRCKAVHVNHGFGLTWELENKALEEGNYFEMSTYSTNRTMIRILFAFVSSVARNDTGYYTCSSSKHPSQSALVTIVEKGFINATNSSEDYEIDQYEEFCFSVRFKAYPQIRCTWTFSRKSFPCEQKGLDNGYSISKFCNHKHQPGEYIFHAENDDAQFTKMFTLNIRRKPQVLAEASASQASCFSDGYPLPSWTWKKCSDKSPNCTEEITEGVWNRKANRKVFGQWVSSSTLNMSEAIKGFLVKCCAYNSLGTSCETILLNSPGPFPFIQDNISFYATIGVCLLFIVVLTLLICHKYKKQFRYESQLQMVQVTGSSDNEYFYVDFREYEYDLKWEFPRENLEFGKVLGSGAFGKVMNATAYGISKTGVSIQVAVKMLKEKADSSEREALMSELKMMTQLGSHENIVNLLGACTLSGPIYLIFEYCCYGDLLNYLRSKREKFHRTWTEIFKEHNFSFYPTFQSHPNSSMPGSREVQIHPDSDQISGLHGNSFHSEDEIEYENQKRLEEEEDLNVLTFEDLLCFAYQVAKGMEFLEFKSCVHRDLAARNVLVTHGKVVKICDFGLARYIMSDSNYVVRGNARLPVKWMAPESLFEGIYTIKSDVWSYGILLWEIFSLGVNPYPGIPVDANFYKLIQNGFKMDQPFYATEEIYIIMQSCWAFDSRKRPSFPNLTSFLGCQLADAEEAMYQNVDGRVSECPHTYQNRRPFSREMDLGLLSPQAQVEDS

[16] = target: Vascular endothelial growth factor receptor 3 (Homo sapiens) (UniProt P35916); details: at 0.1 µM
Sequence of Vascular endothelial growth factor receptor 3 (Homo sapiens) (P35916 whole entry): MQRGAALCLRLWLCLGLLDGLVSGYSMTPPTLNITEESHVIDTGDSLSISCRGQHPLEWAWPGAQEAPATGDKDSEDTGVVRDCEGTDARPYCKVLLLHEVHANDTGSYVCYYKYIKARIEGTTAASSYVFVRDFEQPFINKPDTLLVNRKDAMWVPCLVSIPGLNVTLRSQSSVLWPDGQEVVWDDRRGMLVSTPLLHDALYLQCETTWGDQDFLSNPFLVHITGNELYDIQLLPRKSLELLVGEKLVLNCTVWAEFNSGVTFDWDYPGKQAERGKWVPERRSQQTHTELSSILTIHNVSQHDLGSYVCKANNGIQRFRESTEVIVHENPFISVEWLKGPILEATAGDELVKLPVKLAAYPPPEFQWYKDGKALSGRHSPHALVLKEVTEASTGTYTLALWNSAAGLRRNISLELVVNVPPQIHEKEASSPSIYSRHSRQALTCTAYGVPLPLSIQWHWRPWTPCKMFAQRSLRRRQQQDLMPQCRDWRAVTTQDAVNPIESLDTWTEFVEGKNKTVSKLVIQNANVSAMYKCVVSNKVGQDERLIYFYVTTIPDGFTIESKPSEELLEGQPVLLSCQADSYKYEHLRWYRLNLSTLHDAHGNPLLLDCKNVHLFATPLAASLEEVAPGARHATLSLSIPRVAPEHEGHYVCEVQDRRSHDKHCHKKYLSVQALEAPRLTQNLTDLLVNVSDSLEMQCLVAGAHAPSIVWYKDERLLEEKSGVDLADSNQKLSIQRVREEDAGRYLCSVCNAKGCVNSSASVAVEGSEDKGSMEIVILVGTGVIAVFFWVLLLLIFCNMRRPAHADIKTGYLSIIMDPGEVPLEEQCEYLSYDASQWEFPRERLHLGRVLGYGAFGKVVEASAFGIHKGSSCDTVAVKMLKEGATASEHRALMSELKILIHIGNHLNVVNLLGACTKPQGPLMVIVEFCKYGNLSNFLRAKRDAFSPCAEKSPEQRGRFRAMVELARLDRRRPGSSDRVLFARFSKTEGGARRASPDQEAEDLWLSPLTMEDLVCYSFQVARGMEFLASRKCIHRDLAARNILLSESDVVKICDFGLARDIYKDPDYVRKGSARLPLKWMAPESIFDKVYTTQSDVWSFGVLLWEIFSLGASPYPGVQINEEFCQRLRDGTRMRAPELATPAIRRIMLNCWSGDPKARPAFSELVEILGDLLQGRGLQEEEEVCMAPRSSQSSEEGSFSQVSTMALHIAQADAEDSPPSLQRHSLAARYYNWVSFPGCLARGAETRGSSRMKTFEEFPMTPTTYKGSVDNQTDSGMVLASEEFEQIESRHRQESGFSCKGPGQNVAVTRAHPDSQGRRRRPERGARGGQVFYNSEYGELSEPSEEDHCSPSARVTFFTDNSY

[17] = target: Vascular endothelial growth factor receptor 3 (Homo sapiens) (UniProt P35916); details: at 1 µM
[18] = target: Macrophage colony-stimulating factor 1 receptor (Homo sapiens) (UniProt P07333); details: at 0.1 µM
Sequence of Macrophage colony-stimulating factor 1 receptor (Homo sapiens) (P07333 whole entry): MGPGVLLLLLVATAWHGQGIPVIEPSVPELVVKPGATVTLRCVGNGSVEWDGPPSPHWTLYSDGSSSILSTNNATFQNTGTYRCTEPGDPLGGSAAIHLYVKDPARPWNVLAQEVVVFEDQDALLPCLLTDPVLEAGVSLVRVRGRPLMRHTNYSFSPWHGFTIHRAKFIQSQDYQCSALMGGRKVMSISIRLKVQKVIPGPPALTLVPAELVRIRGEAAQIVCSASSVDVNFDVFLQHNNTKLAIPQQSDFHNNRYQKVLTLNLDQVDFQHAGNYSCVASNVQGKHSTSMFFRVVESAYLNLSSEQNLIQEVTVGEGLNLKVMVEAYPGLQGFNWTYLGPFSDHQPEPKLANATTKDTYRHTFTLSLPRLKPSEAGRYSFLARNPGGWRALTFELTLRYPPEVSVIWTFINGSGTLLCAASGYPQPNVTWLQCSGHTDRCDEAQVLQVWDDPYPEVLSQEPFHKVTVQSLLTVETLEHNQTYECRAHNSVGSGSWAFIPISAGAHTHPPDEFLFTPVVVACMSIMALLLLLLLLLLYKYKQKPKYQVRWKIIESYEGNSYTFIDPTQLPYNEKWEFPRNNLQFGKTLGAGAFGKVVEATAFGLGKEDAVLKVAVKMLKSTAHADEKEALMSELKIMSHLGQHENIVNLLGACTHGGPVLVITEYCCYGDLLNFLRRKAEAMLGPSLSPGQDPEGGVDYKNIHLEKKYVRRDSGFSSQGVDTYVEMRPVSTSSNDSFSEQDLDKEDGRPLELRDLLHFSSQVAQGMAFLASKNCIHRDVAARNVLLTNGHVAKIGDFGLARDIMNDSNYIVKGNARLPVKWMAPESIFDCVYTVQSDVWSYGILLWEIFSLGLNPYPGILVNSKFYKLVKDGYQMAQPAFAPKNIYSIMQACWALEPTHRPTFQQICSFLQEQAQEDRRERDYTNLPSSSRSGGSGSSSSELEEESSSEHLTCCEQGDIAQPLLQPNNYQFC

[19] = target: Macrophage colony-stimulating factor 1 receptor (Homo sapiens) (UniProt P07333); details: at 1 µM
[20] = target: Tyrosine-protein kinase Fyn (Homo sapiens) (UniProt P06241); details: at 0.1 µM
Sequence of Tyrosine-protein kinase Fyn (Homo sapiens) (P06241 2-537 limits assumed): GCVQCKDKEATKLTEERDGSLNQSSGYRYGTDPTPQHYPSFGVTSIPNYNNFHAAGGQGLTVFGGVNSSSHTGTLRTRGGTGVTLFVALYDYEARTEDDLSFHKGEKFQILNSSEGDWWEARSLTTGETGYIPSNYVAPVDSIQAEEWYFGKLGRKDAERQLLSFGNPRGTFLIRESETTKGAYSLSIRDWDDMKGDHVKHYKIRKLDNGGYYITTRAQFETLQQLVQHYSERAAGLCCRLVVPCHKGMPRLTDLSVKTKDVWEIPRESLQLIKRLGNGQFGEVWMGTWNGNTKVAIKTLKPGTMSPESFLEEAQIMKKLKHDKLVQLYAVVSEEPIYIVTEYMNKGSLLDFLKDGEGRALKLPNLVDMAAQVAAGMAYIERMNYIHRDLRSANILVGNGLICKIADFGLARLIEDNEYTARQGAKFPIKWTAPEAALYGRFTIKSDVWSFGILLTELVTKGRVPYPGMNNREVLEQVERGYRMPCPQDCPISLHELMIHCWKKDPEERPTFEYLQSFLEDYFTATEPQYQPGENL

SMILES	inhibition [1] [%]	inhibition [2] [%]	inhibition [3] [%]	inhibition [4] [%]	inhibition [5] [%]	inhibition [6] [%]	inhibition [7] [%]	inhibition [8] [%]	inhibition [9] [%]	inhibition [10] [%]	inhibition [11] [%]	inhibition [12] [%]	inhibition [13] [%]	inhibition [14] [%]	inhibition [15] [%]	inhibition [16] [%]	inhibition [17] [%]	inhibition [18] [%]	inhibition [19] [%]	inhibition [20] [%]
CN(c1ccc(NC(=O)NCCN2CCOCC2)cc1)c1ccnc(Nc2ccc(CS(C)(=O)=O)cc2)n1	95.2	2.09	4.64	2.52	1.94	3.82	3.91	3.06	3.17	5.2	4.91	0.46	1.42	6.2	19.9	4.1	20.6	79.7	97	0.52
COc1cccc(-n2ncc3c(N/N=C/c4ccc(C(=O)NCCN(C)C)cc4)ncnc32)c1	-5.84	2.06	7.24	0.16	1.98	1.11	0.35	3.99	-1.23	5.54	1.36	1.5	2.1	3.48	76	12.1	53.5	6.78	37.8	48.6
